This passage reports outcome results from PubChem BioAssay (Tox21).

Structures are written as SMILES. Inconclusive results are not listed. The source made the active and inactive calls. Calls follow the shape of the full dose curve.

This assay is described as follows: qHTS assay to identify small molecule agonists of the endoplasmic reticulum stress response signaling pathway - cell viability counter screen (AID 1159517). Also: nearly all actives have a fitted effect of over 50% in size. The conditions noted are these: ESRE-bla HeLa viability, CellTiter-Glo luminescence, 5 h; series mostly up to 61 µM. From the text:
U.S. Tox21 Program National Center for Advancing Translational Sciences [NCATS] NIH Chemical Genomics Center [NCGC] U.S. Environmental Protection Agency [EPA] National Institutes of Environmental Health Sciences [NIEHS] National Toxicology Program [NTP] U.S. Food and Drug Administration [FDA] Tox21 Assay Overview: Endoplasmic Reticulum (ER) plays an important role in cellular signaling, protein folding/maturation, stress response, lipid biosynthesis, calcium storage and release etc. Under stress conditions, proteins in ER misfold or unfold, and leading to the expression of ER stress responsive genes. ER stress has been associated with a variety of pathophysiological conditions such as cancer, inflammation, neurodegenerative diseases, diabetes, ischemic heart disease etc. To identify the compounds that induce ER stress response, an ER stress reporter cell line, CellSensor ESRE-bla HeLa (Life Technologies, Carlsbad, CA) containing a beta-lactamase reporter gene under control of the Endoplasmic reticulum Stress Response Element (ESRE) was used to screen Tox21 10K compound library. The cytotoxicity of the Tox21 compound library against the ESRE-bla HeLa cell line was tested in parallel by measuring cell viability using the CellTiter-Glo assay in the same wells.
Tox21 Assay Protocol Summary: ESRE-bla HeLa cells were dispensed at 1,500 cells/6 uL of assay medium per well into black wall/clear-bottom 1536-well plates using a Multidrop Combi (ThermoFisher Scientific, Waltham, MA) dispenser. After the assay plates were incubated at 37 C and 5% CO2 for an overnight, 23 nL of compounds dissolved in DMSO, positive controls or DMSO only was transferred to the assay plate by a Pintool station (Kalypsys, San Diego, CA). The assay plates were incubated at 37 C and 5% CO2 for 5 hr. One uL of LiveBLAzer B/G FRET substrate (Life Technologies) was added using a FRD (Flying Reagent Dispenser, Aurora Discovery, San Diego, CA) and the plates were incubated at room temperature for 2 hr. Fluorescence intensity (405 nm excitation, 460 nm and 530 nm emissions) was measured using an Envision plate reader (PerkinElmer, Shelton, CT). For cytotoxicity, 4 ul/well of CellTiter-Glo reagent was added into the assay plates using an FRD. After 30 min incubation at room temperature, the luminescence intensity was measured using a ViewLux plate reader (PerkinElmer).
On the technique in general: qHTS replaces the single test concentration by a dilution series.
Take `NC1CCN(c2cccc(Cl)n2)CC1`: the result was inactive.

Regarding `CCC(=O)Nc1cccc(N)c1`, the molecule was classed as inactive.

In the case of `CCN1CCN(c2cc3c(cc2F)c(=O)c(C(=O)O)cn3C2CC2)CC1`, the molecule was classed as inactive.

With `COc1cc(C(=O)N2CCOCC2)cc(OC)c1OC`, the molecule was classed as inactive.

In the case of `CCCc1ccccc1O`, the call was inactive.

With `CCCCOCC(C)OCC(C)O` (stereo not given), the molecule was called inactive.

In the case of `CCOC(=O)Cn1c(=O)sc2cccc(Cl)c21`, the result was inactive.

Take `CCO[Si](C)(OCC)OCC`: the molecule was called inactive.

As to `Oc1cc(O)c2c(c1)O[C@H](c1ccc(O)c(O)c1)[C@H](O)C2`, the molecule was classed as inactive.

For the molecule `O=[N+]([O-])c1ccc(Oc2ccc([N+](=O)[O-])cc2)cc1`, the outcome was inactive.

As to `CC(C)N1C(=O)c2ccccc2C1=O`, the result was inactive.

With `NC(=O)c1c(Cl)cccc1Cl`, the outcome was inactive.

Turning to `O=C1CC2(CCCC2)CC(=O)N1`, the molecule was called inactive.

`O=C(O)Cc1cc(I)c(Oc2cc(I)c(O)c(I)c2)c(I)c1`: the call was inactive.

As to `Cc1cc(C)cc(OCC2CNC(=O)O2)c1` (stereo not given), the molecule was classed as inactive.

Take `CN(C)C(=O)C(CCN1CCC(O)(c2ccc(Cl)cc2)CC1)(c1ccccc1)c1ccccc1`: the call was inactive.

Consider `CNC(=O)c1c(I)c(NC(=O)CCCCC(=O)Nc2c(I)c(C(=O)O)c(I)c(C(=O)NC)c2I)c(I)c(C(=O)O)c1I`, for which the result was inactive.

Consider `CC(C)=CC(=O)O`, for which the molecule was called inactive.

Turning to `N#CCc1ccccc1[N+](=O)[O-]`, the molecule was called inactive.

As for `NC(=O)c1ncn([C@@H]2O[C@H](CO)[C@@H](O)[C@H]2O)c1O`, the outcome was inactive.

As to `C=C[Si](OC)(OC)OC`, the call was inactive.

Regarding `CO`, the call was inactive.

In the case of `OC/C=C/c1ccccc1`, the call was inactive.

With `CCCOc1ccccc1-c1nc2n[nH]nc2c(=O)[nH]1`, the result was inactive.

For `CN(C)N=Nc1ccccc1`, the call was inactive.

As for `CC1(C)SC(C)(C)SC(C)(C)S1`, the molecule was classed as inactive.

`Cc1ccc(N)cc1[N+](=O)[O-]`: the molecule was called inactive.

In the case of `C[C@H]1O[C@@H](n2cc(F)c(=O)[nH]c2=O)[C@H](O)[C@@H]1O`, the outcome was inactive.

On to `Nc1ccc2cc(S(=O)(=O)O)ccc2c1`, for which the molecule was classed as inactive.

In the case of `N[C@@H](CS)C(=O)O`, the molecule was classed as inactive.

For the molecule `COC[C@H](c1ccc(C(F)(F)F)cc1)N1CCN(C2(C)CCN(C(=O)c3c(C)ncnc3C)CC2)C[C@H]1C`, the outcome was inactive.

As for `CSc1nc(NC2CC2)nc(NC(C)(C)C)n1`, the call was inactive.

With `O=C1OC(=O)c2cc([N+](=O)[O-])ccc21`, the molecule was classed as inactive.

On to `C=CC(=O)OCCCCCC`, for which the call was inactive.

For `C(=C(c1ccccc1)c1ccccc1)c1ccccc1`, the molecule was classed as inactive.

Turning to `CCCCC=O`, the outcome was inactive.

Take `CCCCCCCCCCCCI`: the molecule was classed as inactive.

Take `CC(C)COC(=O)C(C)C`: the molecule was called inactive.

With `CCCCc1ccc(N)cc1`, the outcome was inactive.

For `c1ccc2cnncc2c1`, the molecule was classed as inactive.
